# From the supplement of paper PMC8728848
# This is one part of a sample in which the strongest signals are shown more often than they occur.
# B1: ZG16p (Homo sapiens), O60844 (protein)
# chain: ARSSSYSGEYGGGGGKRFSHSGNQLDGPITALRVRVNTYYIVGLQVRYGKVWSDYVGGRNGDLEEIFLHPGESVIQVSGKYKWYLKKLLFVTDKGRYLSFGKDSGTSFNAVPLHPNTVLRFISGRSGSLIDAIGLHWDVYPSSCSRC
# Assays:
# Assay in all cases: glycan array binding signal (z-score within array); higher = stronger binding
# Conditions in all cases: glycan notation: IUPAC condensed, linker removed
# [1] = molecular target: 3dGal(b1-3)[Fuc(a1-4)]Glc
# Procedure, shortened: (§1)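 Arrays were curated from the Consortium for Functional Glycomics database, 3228 in total, and kept only where the protein sequence was available. Binding is expressed as a within-array Z-score. This score was averaged across arrays of the same protein sequence at different concentrations or buffers and across linkers, and negative values can be read as non-binding.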
# [2] = molecular target: Fuc(a1-3)[3dGal(b1-4)]Glc
# Procedure, shortened: as §1
# [3] = molecular target: Fuc(a1-3)[Gal(b1-4)]GlcNAc(b1-3)Gal(b1-4)Glc
# Procedure, shortened: as §1
# [4] = molecular target: Fuc(a1-3)[Gal6S(b1-4)]GlcNAc(b1-3)Gal(b1-4)Glc
# Procedure, shortened: as §1
# Gal(a1-6)Glc = molecular target: Gal(a1-6)Glc
# Procedure, shortened: as §1
# Gal(b1-4)Glc = molecular target: Gal(b1-4)Glc
# Procedure, shortened: as §1
# [5] = molecular target: Gal(b1-4)GlcNAc(b1-2)Man(a1-3)[Man(a1-6)]Man(b1-4)GlcNAc(b1-4)GlcNAc
# Procedure, shortened: as §1
# [6] = molecular target: Gal(b1-4)GlcNAc(b1-3)[Fuc(a1-3)[Gal(b1-4)]GlcNAc(b1-6)]Gal(b1-4)Glc
# Procedure, shortened: as §1
# Glc(a1-3)Glc = molecular target: Glc(a1-3)Glc
# Procedure, shortened: as §1
# [7] = molecular target: Glc(a1-4)Glc(a1-4)Glc(a1-4)Glc(a1-4)Glc(a1-4)Glc(a1-4)Glc(a1-4)Glc
# Procedure, shortened: as §1
# [8] = molecular target: Glc(a1-4)Glc(a1-4)Glc(a1-4)Glc(a1-4)Glc(a1-4)Glc(a1-4)Glc(a1-4)Glc(a1-4)Glc(a1-4)Glc
# Procedure, shortened: as §1
# [9] = molecular target: Glc(a1-4)Glc(a1-4)Glc(a1-4)Glc(a1-4)Glc(a1-4)Glc(a1-4)Glc(a1-4)Glc(a1-4)Glc(a1-4)Glc(a1-4)Glc(a1-4)Glc
# Procedure, shortened: as §1
# [10] = molecular target: Glc(a1-4)Glc(a1-4)Glc(a1-4)Glc(a1-4)Glc(a1-4)Glc(a1-4)Glc(a1-4)Glc(a1-4)Glc(a1-4)Glc(a1-4)Glc(a1-4)Glc(a1-4)Glc
# Procedure, shortened: as §1
# Glc(a1-6)Glc(a1-6)Glc = molecular target: Glc(a1-6)Glc(a1-6)Glc
# Procedure, shortened: as §1
# [11] = molecular target: Glc(b1-3)Glc(b1-3)Glc(b1-3)Glc
# Procedure, shortened: as §1
# Glc(b1-6)Glc = molecular target: Glc(b1-6)Glc
# Procedure, shortened: as §1
# GlcA(b1-3)Gal(b1-4)Glc = molecular target: GlcA(b1-3)Gal(b1-4)Glc
# Procedure, shortened: as §1
# [12] = molecular target: GlcNAc(b1-2)[GlcNAc(b1-4)]Man(a1-3)[GlcNAc(b1-2)[GlcNAc(b1-4)][GlcNAc(b1-6)]Man(a1-6)][GlcNAc(b1-4)]Man(b1-4)GlcNAc(b1-4)GlcNAc
# Procedure, shortened: as §1
# [13] = molecular target: GlcNAc(b1-3)[GlcNAc(b1-6)]Gal
# Procedure, shortened: as §1
# [14] = molecular target: GlcNAc(b1-4)GlcNAc(b1-4)GlcNAc(b1-4)GlcNAc(b1-4)GlcNAc(b1-4)GlcNAc
# Procedure, shortened: as §1
# [15] = molecular target: Kdn(a2-3)Gal(b1-3)GlcNAc(b1-3)Gal(b1-4)Glc
# Procedure, shortened: as §1
# [16] = molecular target: Kdn(a2-3)Gal(b1-4)[Fuc(a1-3)]GlcNAc(b1-3)Gal
# Procedure, shortened: as §1
# Man(a1-3)Man = molecular target: Man(a1-3)Man
# Procedure, shortened: as §1
# Man(a1-3)Man(b1-4)GlcNAc = molecular target: Man(a1-3)Man(b1-4)GlcNAc
# Procedure, shortened: as §1
# [17] = molecular target: Man(b1-4)Man(b1-4)Man(b1-4)Man(b1-4)Man(b1-4)Man
# Procedure, shortened: as §1
# [18] = molecular target: Neu5Ac(a2-3)Gal(b1-3)GlcNAc(b1-3)[Fuc(a1-3)[Gal(b1-4)]GlcNAc(b1-6)]Gal(b1-4)Glc
# Procedure, shortened: as §1
# Neu5Ac(a2-3)Gal(b1-4)Glc = molecular target: Neu5Ac(a2-3)Gal(b1-4)Glc
# Procedure, shortened: as §1
# [19] = molecular target: Neu5Ac(a2-3)Gal(b1-4)[Fuc(a1-3)]GlcNAc(b1-6)Gal(b1-4)Glc
# Procedure, shortened: as §1
# [20] = molecular target: Neu5Ac(a2-3)Gal6S(b1-4)[Fuc(a1-3)]GlcNAc(b1-3)Gal(b1-4)Glc
# Procedure, shortened: as §1
# [21] = molecular target: Neu5Ac(a2-6)Gal(b1-3)GlcNAc(b1-3)[Fuc(a1-3)[Gal(b1-4)]GlcNAc(b1-6)]Gal(b1-4)Glc
# Procedure, shortened: as §1
# [22] = molecular target: Neu5Ac(a2-8)Neu5Ac(a2-8)Neu5Ac(a2-3)Gal(b1-4)Glc
# Procedure, shortened: as §1
# [23] = molecular target: Neu5Ac9Me(a2-3)Gal(b1-4)Glc
# Procedure, shortened: as §1
# [24] = molecular target: Neu5Gc(a2-6)Gal(b1-4)GlcNAc(b1-2)Man(a1-3)[Neu5Gc(a2-6)Gal(b1-4)GlcNAc(b1-2)Man(a1-6)]Man(b1-4)GlcNAc(b1-4)GlcNAc
# Procedure, shortened: as §1
# [25] = molecular target: Xyl(b1-2)[Man(a1-3)][Man(a1-6)]Man(b1-4)GlcNAc(b1-4)[Fuc(a1-3)]GlcNAc
# Procedure, shortened: as §1
binder,measurement,setting,value
B1,glycan array binding signal (z-score),[1],-0.327
same,glycan array binding signal (z-score),[2],-0.025
same,glycan array binding signal (z-score),[3],-0.178
same,glycan array binding signal (z-score),[4],-0.328
same,glycan array binding signal (z-score),Gal(a1-6)Glc,-0.272
same,glycan array binding signal (z-score),Gal(b1-4)Glc,-0.133
same,glycan array binding signal (z-score),[5],-0.273
same,glycan array binding signal (z-score),[6],-0.328
same,glycan array binding signal (z-score),Glc(a1-3)Glc,2.88
same,glycan array binding signal (z-score),[7],1.93
same,glycan array binding signal (z-score),[8],1.95
same,glycan array binding signal (z-score),[9],4.4
same,glycan array binding signal (z-score),[10],2.82
same,glycan array binding signal (z-score),Glc(a1-6)Glc(a1-6)Glc,0.475
same,glycan array binding signal (z-score),[11],0.797
same,glycan array binding signal (z-score),Glc(b1-6)Glc,2.7
same,glycan array binding signal (z-score),GlcA(b1-3)Gal(b1-4)Glc,-0.328
same,glycan array binding signal (z-score),[12],-0.42
same,glycan array binding signal (z-score),[13],0.435
same,glycan array binding signal (z-score),[14],-0.328
same,glycan array binding signal (z-score),[15],-0.328
same,glycan array binding signal (z-score),[16],-0.328
same,glycan array binding signal (z-score),Man(a1-3)Man,2.78
same,glycan array binding signal (z-score),Man(a1-3)Man(b1-4)GlcNAc,2.31
same,glycan array binding signal (z-score),[17],-0.328
same,glycan array binding signal (z-score),[18],-0.328
same,glycan array binding signal (z-score),Neu5Ac(a2-3)Gal(b1-4)Glc,-0.276
same,glycan array binding signal (z-score),[19],-0.328
same,glycan array binding signal (z-score),[20],-0.328
same,glycan array binding signal (z-score),[21],-0.328
same,glycan array binding signal (z-score),[22],-0.328
same,glycan array binding signal (z-score),[23],-0.328
same,glycan array binding signal (z-score),[24],-0.282
same,glycan array binding signal (z-score),[25],-0.369
